Rows were chosen to be rich in hits. Some 1.3% of all compounds tested hit in one or more screens of this group.
BRCA1 expr act – qHTS Assay to Identify Small Molecule Activators of BRCA1 Expression; 380,000 tested, 1.1% active; MCF7-BRCA1-FFLuc reporter, luminescence, 48 h; response scale: scaled: vehicle 0%, 10 µM genistein 100%; Potency, µM (series often up to 46.1 µM), without a hit: at the top dose activation, most hits filed as activators; AID 624202, 2012; further: potency means the concentration at half of the fitted maximal effect; nearly all actives have a fitted effect of over 80% in size
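Using MCF7 cells harboring a BRCA1 firefly luciferase reporter, plated 2 h before compound pinning, the screen measured luminescence after 48 h incubation. Responses were normalized to DMSO and 10 microM genistein, then fitted for concentration-effect.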
TSG101-PTAP inh – qHTS Assay for Iinhibitors of HIV-1 Budding by Blocking the Interaction of PTAP/TSG101. Potency, µM (highest dose often 115 µM), for the others: at the highest dose activity change, negative = inhibition, hits mostly inhibitors. 340,000 tested, under 10 active. AID 493005, 2010. Fluorescence polarization, FITC-PTAP peptide / Tsg101 binding. Tumor susceptibility gene 101 protein (Homo sapiens), Q99816; active means well fitted inhibition curve with a large enough effect in the main read-out, with a control signal flat, not every such curve was filed as active; inconclusive means small, poorly fitted or top-dose-only effect, or effect the other way, or a change in a side signal; inactive means no such curve, though single readings can be large or run the other way; further: potency means the concentration at half of the fitted maximal effect; % of control where 0% means no effect
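FP read-out: FITC-PTAP peptide, 50 nM final, binding Tsg101 binding domain, 10 uM final; 20 min, r.t.; 10 mM HEPES pH 7.5, 0.15 M NaCl, 0.01% Tween 20, 3 mM EDTA, 0.1 mM TCEP.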
TRPML1 blocker – qHTS for Inhibitors of the Human Mucolipin Transient Receptor Potential 1 (TRPML1). 390,000 tested, 0.02% active. AID 624415, 2012. activity change, negative = inhibition, % (no concentration beside the values). TRPML1-inducible cells, Ca2+ dye fluorescence, FDSS; active compounds read low; inhibition of EC80 agonist-evoked calcium signal; in the data active means activity change below about -50%; inconclusive means between about -30% and that limit;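 further: stimulus is agonist 54-4 at its EC80 concentration; on the % scale 0 is the no-effect control and ±100 the full control effect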
Target sequence (Q9GZU1 whole entry, looked up): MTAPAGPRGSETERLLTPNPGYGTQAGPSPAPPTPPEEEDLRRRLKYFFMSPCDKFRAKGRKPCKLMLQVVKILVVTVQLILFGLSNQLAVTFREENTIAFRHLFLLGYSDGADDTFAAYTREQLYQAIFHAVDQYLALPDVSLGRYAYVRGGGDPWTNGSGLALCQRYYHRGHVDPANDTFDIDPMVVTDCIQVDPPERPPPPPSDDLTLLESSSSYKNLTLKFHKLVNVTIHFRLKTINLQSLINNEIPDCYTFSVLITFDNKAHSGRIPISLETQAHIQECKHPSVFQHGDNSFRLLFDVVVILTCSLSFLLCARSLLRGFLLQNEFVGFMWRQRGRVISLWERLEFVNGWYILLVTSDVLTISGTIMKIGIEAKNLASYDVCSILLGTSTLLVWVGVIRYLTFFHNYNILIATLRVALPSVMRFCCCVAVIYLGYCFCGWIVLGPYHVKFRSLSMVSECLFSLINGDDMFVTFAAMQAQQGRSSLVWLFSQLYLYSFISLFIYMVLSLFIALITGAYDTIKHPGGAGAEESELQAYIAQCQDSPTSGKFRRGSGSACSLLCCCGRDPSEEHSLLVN
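TRPML1-DL cells, Tet-induced overnight (~16 h, 37 °C) at 1,500 cells/well, were loaded with Ca8 no-wash dye plus quencher for 45-90 min at room temperature. Compounds were pinned during FDSS kinetic reading; agonist 54-4 at EC80 (4 uM final) then added.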
PKM2 activator – qHTS Assay for Activators of Human Muscle isoform 2 Pyruvate Kinase; 260,000 tested, 0.34% active; purified PKM2, Kinase-Glo ATP luminescence, activation; response scale: 0% is enzyme alone, no compound; Potency, µM (doses to about 57.5 µM), inactives show at the highest dose activation, hits mostly activators; Pyruvate kinase PKM (Homo sapiens), P14618; AID 1631, 2009; further: potency means the concentration at half of the fitted maximal effect; on the % scale 0 is the no-effect control and ±100 the full control effect; nearly all actives have a fitted effect of over 55% in size
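hPK-M2, >95% pure; 0.1 mM ADP / 0.5 mM PEP final; imidazole pH7.2 buffer w/ 7 mM MgCl2, 50 mM KCl; 1 h RT; Kinase-Glo lum. Intermediate enzyme activity for dual inhibitor/activator qHTS.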
IL-2 act – qHTS of IL-2 Activators; IL-2 activation reporter assay, cell-based qHTS; stimulated with anti-CD3/CD4/CD28 beads; in transgenic mouse T cells; activation, % (series mostly up to about 46 µM); 360,000 tested, 0.065% active; AID 652025, 2013; in the data active means activation above about 50%; inconclusive means mostly about 30% to 49%; further: 0% is about no effect
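Readout: EGFP and DsRed signals by fluorescent plate cytometry. Unstimulated transgenic mouse T cells received compound 60 min before antibody-bead stimulation, then incubated 18 h at 37 degrees C.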
TRPML1 ag – qHTS for Agonists of the Human Mucolipin Transient Receptor Potential 1 (TRPML1). Mucolipin-1 (Homo sapiens), Q9GZU1. TRPML1-expressing cells, Ca2+ dye fluorescence, FDSS. activation, % (no concentration beside the values). 410,000 tested, 0.12% active. AID 624414, 2012; in the data active means activation above about 50%; inconclusive means mostly about 30% to 49%; further: 0% is about no effect
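TRPML1-DL cells, Tet-induced overnight (~16 h, 37 degrees C), loaded 45-90 min at room temperature with Ca8 no-wash calcium dye plus quencher. FDSS fluorescence: 10 s baseline, compound pin-transfer, 110 s agonist read, then EC80 54-4 (4uM final) and 110 s antagonist read.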
HeLa tox – Secondary assay for Activators of Human Pyruvate Kinase M2 isoform - Cell Titer Glo cytotoxicity assay | shares compounds with PKM2 activator | HeLa viability, CellTiter-Glo ATP luminescence, 24 h | activity change, negative = cytotoxicity, % at 57.5 µM | 230 tested, under 10 active | AID 1898, 2009; further: % of control where 0% means no effect
Numbers without * were called inactive; ? = inconclusive; . = no result given. Unless noted, the call rests on the fitted dose curve; in most records, active means well fitted curve in the direction sought with a large enough effect; inconclusive means small, poorly fitted or top-dose-only effect, or another doubt; inactive means no such curve, though single readings can be large; an effect the other way counts as inactive or inconclusive.

SMILES	BRCA1 expr act	TSG101-PTAP inh	TRPML1 blocker	PKM2 activator	IL-2 act	TRPML1 ag	others
COc1ccc(NC(=O)Nc2ccc(F)cc2F)c(C)c1	18%	-2%	10	-2%	0	-1
CCOC(=O)c1cnn2c(C(F)(F)F)cc(-c3ccc(Br)cc3)nc12	.	.	-11	.	.	2
CS(=O)(=O)Nc1ccc(C2=NN(C(=O)c3ccco3)C(c3ccccc3F)C2)cc1 (stereo not given)	-2%	-3%	7	3.2µM*	-4	1	HeLa tox=0
CCN(CC)c1ccc(/C=C2\C=Cc3ccccc32)cc1	4.5µM*	.	.	.	.	0
O=C(Nc1nnc(-c2ccccc2Cl)o1)c1nc2ccccc2s1	3%	-3%	2	0%	0	65*
CCN(CC)C(=O)c1sc(NC(=O)c2ccc3c(c2)OCO3)c(C(N)=O)c1C	11µM*	-1%	5	1%	-1	1
O=C(NCc1nnc2c(C(F)(F)F)cc(Cl)cn12)c1cccs1	-13%	-10%	-11	2.8µM*	-6	-1	HeLa tox=0
CN(C)c1ccc(/C=C2\C=Cc3ccccc32)cc1[N+](=O)[O-]	?	.	.	.	.	-1
CC(C)c1ccc(C(O)Cc2nc3ccccc3n2C)cc1 (stereo not given)	?	-2%	-8	-2%	-2	1
Cc1cc(C)n2nc(SCc3cc(=O)oc4ccc5ccccc5c34)nc2n1	-43%	-7%	1	2.8µM*	-2	0	HeLa tox=0
Nc1c(C(=O)Nc2ccc3c(c2)OCCO3)nnn1Cc1ccccc1Cl	?	-2%	-4	.	-1	5
O=C(NNc1c(Cl)cccc1Cl)c1c(F)cccc1Cl	1%	-1%	-10	8%	3	0
CNC(=O)NC(=O)CSc1ncc(C(F)(F)F)cc1Cl	5%	-2%	6	0.4µM*	1	1	HeLa tox=0
Cc1cc2c(s1)c1cnn(Cc3cccc(Cn4ncc5c6sc(C)cc6n(C)c5c4=O)c3F)c(=O)c1n2C	.	.	.	.	.	.	HeLa tox=6
Cc1ccc(S(=O)(=O)N2CCc3ccccc3C2CN2C(=O)c3ccccc3C2=O)cc1 (stereo not given)	-27%	-2%	-19	0%	1	87*
CS(=O)(=O)c1ccc(NCCc2ccccn2)c([N+](=O)[O-])c1	-3%	-2%	3	14µM*	1	0
COc1cccc(S(=O)(=O)Nc2ccc(C(=O)N3CCN(C(=O)c4ccco4)CC3)cc2)c1	-13%	-4%	5	1.4µM*	-3	1	HeLa tox=-2
CCc1cc2cc(C)ccc2nc1SCC(=O)N1CCN(C(=O)c2ccco2)CC1	-16%	-3%	-10	10%	0	2
COc1ccccc1C(O)Cc1nc2ccccc2n1C (stereo not given)	10µM*	-3%	-16	4%	1	0
Cc1cccc(CSc2cn(CC(=O)N3CCOCC3)c3ccccc23)c1	3.5µM*	-2%	14	4%	0	0
Cc1ccc(-c2nc3c(Cl)cc(C(F)(F)F)cn3c2Cc2ccccc2)cc1	35%	.	.	.	-1	0
CCOc1ccc2nc(NC(=O)C(CC)Sc3nc(C)cc(=O)[nH]3)sc2c1 (stereo not given)	5.6µM*	2%	-3	5%	-1	0
Cc1ccccc1NS(=O)(=O)c1ccc2c(c1)n(C)c(=O)n2C	-34%	-3%	34	2.5µM*	0	0	HeLa tox=3
COc1ccc(N/C=C2\C(=O)CCc3c2oc2cc(Cl)c(O)c(Cl)c32)cc1	-49%	?	53	-1%	268*	0
COc1ccccc1/C=C/C=N/NC(=O)c1ccccn1	5µM*	-3%	8	2%	0	1
SMILES	BRCA1 expr act	TSG101-PTAP inh	TRPML1 blocker	PKM2 activator	IL-2 act	TRPML1 ag	others
COc1cc(C2C3=C(CCCC3=O)Nc3c2c(C)nn3-c2cccc(C)c2)cc(OC)c1O (stereo not given)	0%	-6%	-7	7.1µM*	-1	-1	HeLa tox=?
COc1ccc(CNc2cccnc2Cl)cc1	10µM*	.	.	.	0	-1
Cc1cc2c(s1)c1cnn(Cc3c(F)c(F)cc(F)c3F)c(=O)c1n2C	.	.	.	.	.	.	HeLa tox=3
COc1ccc(NC(=O)/C=C/c2ccccc2)cn1	8.9µM*	-2%	1	1%	-1	-1
O=C(CSc1nnc2ccccn12)Nc1ncc(Cl)cc1Cl	10µM*	-7%	4	-1%	-4	0
Cc1cc(Oc2ccccc2)nc(C#N)n1	19%	.	.	.	.	-1
O=C(NC1CCCC1)c1ccc(Cl)c(S(=O)(=O)N2CCOCC2)c1	0%	-8%	8	0%	4	-1
COc1ccc(C(C)NC(=O)Nc2ccc(C(C)=O)cc2)cc1OC (stereo not given)	11µM*	-2%	5	-1%	-1	1
Oc1ccc(-c2nc(-c3ccc(O)c(O)c3)cs2)cc1	-56%	0%	7	3.2µM*	0	0	HeLa tox=-5
O=c1c(Cc2ccc(Cl)cc2)c(O)ccn1Cc1ccncc1	0%	-6%	-5	8.9µM*	1	1	HeLa tox=-3
CCCCOc1ccc(CSc2n[nH]c(C)n2)cc1	58%	-6%	7	7%	-3	1
COc1cc2c(cc1OC)C(c1cc(-c3cc(Cl)ccc3Cl)oc1C)=NCC2	-24%	.	.	.	.	0
O=[N+]([O-])c1ccc(NCCCNS(=O)(=O)c2ccccc2)c(Cl)c1	-27%	2%	66	7.9µM*	-2	1	HeLa tox=-28
COc1ccccc1CNC(=O)c1ccc2c(c1)nnn2C1CCCC1	-7%	.	-9	.	.	-1
CCC(C)NC(=O)C1CCN(c2nc(C)cc(C)n2)CC1 (stereo not given)	-1%	-6%	-1	-4%	1	-1
COc1ccc(C(=O)Nc2nnc(SCc3cc(=O)c4cccc(F)c4[nH]3)s2)cc1	.	.	24	.	.	2
COc1ccc(NC(=O)c2cccs2)c([N+](=O)[O-])c1	5.6µM*	-3%	-11	-6%	0	-1
CCOc1ccc(-c2csc(C3COc4ccccc4O3)n2)cc1 (stereo not given)	10µM*	.	-5	.	-2	0
Nc1nc(-c2ccco2)c(-c2ccco2)s1	-12%	1%	-15	22µM*	-6	0
CN(C)c1ccc(C=C2C=Cc3ccccc32)cc1	?	0%	-8	.	-4	1

From PubChem BioAssay
